From ChEMBL document CHEMBL1961873, “Compounds: GSK PKIS; Assays: Nanosyn kinase panel” (2012) come the findings set out here.

For assay [1], the target named is Tyrosine-protein kinase SYK (Homo sapiens) (UniProt P43405). To be noted: at 1 µM.
For assay [2], the target named is T1, Tyrosine-protein kinase Tec (Homo sapiens) (UniProt P42680).
T1 sequence (whole entry): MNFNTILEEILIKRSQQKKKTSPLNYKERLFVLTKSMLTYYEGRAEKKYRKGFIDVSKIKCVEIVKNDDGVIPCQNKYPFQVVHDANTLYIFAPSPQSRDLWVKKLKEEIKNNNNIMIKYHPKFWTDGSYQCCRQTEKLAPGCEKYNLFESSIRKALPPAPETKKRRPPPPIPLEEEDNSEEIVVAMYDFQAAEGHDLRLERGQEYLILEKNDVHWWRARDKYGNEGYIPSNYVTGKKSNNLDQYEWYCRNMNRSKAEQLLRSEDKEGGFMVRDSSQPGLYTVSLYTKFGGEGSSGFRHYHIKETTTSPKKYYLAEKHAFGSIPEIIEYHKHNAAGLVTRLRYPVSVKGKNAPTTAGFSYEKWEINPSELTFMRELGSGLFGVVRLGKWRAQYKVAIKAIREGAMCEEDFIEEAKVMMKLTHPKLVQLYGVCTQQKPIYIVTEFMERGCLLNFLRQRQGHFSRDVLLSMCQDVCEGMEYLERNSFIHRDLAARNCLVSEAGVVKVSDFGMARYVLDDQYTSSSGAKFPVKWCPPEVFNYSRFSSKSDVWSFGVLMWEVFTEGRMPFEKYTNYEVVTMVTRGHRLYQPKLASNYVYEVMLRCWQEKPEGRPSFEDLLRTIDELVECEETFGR
Particulars: at 0.1 µM.

The target in assay [3] is T1, Tyrosine-protein kinase Tec (Homo sapiens). To be noted: at 1 µM.
In assay [4] the target is Angiopoietin-1 receptor (Homo sapiens) (UniProt Q02763). To be noted: at 0.1 µM.
Chain of Angiopoietin-1 receptor (Homo sapiens) (Q02763 whole entry): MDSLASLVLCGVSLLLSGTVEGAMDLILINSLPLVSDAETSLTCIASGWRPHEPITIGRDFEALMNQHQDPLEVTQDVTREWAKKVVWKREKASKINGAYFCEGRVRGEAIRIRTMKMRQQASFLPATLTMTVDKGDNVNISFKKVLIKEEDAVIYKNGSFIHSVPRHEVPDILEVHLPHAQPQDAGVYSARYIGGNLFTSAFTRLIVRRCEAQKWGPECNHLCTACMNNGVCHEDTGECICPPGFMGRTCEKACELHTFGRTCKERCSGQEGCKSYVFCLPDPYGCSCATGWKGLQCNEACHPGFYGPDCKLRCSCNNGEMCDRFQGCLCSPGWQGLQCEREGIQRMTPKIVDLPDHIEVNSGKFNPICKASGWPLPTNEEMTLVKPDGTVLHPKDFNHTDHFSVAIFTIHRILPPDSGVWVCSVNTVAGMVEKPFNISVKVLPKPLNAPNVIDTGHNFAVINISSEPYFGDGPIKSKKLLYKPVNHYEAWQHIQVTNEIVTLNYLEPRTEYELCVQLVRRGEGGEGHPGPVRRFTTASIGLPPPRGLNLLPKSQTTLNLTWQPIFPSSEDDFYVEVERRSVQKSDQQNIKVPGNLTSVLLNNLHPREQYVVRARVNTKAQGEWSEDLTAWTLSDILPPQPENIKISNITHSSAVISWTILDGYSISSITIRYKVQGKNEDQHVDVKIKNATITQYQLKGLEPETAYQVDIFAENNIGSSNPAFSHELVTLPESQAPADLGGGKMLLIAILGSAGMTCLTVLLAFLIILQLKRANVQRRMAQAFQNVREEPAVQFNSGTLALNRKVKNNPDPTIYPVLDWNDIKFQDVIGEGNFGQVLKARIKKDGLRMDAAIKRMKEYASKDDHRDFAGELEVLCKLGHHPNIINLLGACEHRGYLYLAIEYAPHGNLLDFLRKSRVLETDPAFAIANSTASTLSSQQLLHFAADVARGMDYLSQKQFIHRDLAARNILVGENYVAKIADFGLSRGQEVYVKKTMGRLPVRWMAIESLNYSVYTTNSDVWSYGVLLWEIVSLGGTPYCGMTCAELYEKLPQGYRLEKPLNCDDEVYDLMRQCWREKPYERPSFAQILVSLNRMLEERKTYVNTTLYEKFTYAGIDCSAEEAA
For assay [5] the target is unchanged. To be noted: at 1 µM.
The target in assay [6] is T2, Non-receptor tyrosine-protein kinase TNK1 (Homo sapiens) (UniProt Q13470).
T2 sequence (whole entry): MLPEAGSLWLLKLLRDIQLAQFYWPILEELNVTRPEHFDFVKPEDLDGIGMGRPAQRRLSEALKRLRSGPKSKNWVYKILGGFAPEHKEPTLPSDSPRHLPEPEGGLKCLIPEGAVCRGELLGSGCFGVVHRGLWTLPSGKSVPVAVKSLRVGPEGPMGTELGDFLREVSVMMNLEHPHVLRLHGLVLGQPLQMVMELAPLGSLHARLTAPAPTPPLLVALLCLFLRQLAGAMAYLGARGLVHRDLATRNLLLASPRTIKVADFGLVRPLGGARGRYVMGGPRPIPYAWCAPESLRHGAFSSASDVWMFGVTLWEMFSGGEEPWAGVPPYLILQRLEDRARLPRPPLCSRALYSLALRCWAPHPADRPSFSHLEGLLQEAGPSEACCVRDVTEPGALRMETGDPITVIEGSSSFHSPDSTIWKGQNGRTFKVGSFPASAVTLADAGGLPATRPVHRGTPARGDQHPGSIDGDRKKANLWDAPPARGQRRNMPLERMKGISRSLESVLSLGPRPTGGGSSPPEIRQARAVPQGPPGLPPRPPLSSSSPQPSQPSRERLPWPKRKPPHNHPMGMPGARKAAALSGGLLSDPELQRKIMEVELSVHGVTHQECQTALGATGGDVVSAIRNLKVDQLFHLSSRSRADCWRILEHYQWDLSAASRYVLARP
To be noted: at 0.1 µM.

Assay [7] has as its target T2, Non-receptor tyrosine-protein kinase TNK1 (Homo sapiens). To be noted: at 1 µM.
Assay [8] concerns the target Activated CDC42 kinase 1 (Homo sapiens) (UniProt Q07912). Particulars: at 0.1 µM.
Assay [9] has the same target. Particulars: at 1 µM.
Assay [10] addresses High affinity nerve growth factor receptor (Homo sapiens) (UniProt P04629). To be noted: at 0.1 µM.
Assay [11] shares this target. To be noted: at 1 µM.
Assay [12] concerns the target BDNF/NT-3 growth factors receptor (Homo sapiens) (UniProt Q16620). To be noted: at 0.1 µM.
Assay [13] has the same target. Particulars: at 1 µM.
The target of assay [14] is NT-3 growth factor receptor (Homo sapiens) (UniProt Q16288). Particulars: at 0.1 µM.
Chain of NT-3 growth factor receptor (Homo sapiens) (Q16288 32-839 limits assumed): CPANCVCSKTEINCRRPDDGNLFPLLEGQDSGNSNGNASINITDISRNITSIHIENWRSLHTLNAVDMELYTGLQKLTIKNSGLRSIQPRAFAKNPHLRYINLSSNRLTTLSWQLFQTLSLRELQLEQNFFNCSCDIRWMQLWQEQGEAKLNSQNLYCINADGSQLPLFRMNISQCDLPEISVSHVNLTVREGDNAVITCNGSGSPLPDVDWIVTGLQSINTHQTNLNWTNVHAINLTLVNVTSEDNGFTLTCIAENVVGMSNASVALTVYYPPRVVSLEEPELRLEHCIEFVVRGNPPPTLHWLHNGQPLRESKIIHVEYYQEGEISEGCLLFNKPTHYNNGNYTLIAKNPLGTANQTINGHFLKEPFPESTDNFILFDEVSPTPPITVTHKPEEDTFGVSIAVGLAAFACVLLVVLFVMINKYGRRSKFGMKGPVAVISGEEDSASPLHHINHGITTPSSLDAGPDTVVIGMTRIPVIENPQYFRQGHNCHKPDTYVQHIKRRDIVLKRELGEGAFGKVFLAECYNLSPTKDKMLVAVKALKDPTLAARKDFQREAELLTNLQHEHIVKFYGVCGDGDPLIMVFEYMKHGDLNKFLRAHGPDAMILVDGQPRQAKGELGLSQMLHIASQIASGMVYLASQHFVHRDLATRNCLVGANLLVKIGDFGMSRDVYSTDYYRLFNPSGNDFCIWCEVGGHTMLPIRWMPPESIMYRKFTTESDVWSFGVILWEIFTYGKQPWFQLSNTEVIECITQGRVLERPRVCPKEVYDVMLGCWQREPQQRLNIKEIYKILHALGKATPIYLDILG
Assay [15] shares this target. Particulars: at 1 µM.
The target of assay [16] is T3, Tyrosine-protein kinase TXK (Homo sapiens) (UniProt P42681).
T3 sequence (whole entry): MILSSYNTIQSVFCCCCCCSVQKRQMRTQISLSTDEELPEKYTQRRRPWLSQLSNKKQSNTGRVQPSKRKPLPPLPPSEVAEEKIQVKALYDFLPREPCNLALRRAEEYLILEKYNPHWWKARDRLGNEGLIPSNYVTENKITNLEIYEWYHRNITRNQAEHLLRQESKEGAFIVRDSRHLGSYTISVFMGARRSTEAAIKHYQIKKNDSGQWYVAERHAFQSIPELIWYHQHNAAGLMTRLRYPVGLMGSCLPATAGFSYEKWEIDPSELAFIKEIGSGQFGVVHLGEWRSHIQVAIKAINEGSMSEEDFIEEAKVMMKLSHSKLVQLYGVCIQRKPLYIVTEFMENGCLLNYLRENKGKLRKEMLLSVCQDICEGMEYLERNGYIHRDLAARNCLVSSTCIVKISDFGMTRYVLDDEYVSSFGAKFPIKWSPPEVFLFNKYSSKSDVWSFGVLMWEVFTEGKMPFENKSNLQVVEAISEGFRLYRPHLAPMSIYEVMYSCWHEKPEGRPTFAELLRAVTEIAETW
Particulars: at 0.1 µM.

In assay [17] the target is T3, Tyrosine-protein kinase TXK (Homo sapiens). Particulars: at 1 µM.
Assay [18] deals with Non-receptor tyrosine-protein kinase TYK2 (Homo sapiens) (UniProt P29597). Particulars: at 0.1 µM.
Chain of Non-receptor tyrosine-protein kinase TYK2 (Homo sapiens) (P29597 whole entry): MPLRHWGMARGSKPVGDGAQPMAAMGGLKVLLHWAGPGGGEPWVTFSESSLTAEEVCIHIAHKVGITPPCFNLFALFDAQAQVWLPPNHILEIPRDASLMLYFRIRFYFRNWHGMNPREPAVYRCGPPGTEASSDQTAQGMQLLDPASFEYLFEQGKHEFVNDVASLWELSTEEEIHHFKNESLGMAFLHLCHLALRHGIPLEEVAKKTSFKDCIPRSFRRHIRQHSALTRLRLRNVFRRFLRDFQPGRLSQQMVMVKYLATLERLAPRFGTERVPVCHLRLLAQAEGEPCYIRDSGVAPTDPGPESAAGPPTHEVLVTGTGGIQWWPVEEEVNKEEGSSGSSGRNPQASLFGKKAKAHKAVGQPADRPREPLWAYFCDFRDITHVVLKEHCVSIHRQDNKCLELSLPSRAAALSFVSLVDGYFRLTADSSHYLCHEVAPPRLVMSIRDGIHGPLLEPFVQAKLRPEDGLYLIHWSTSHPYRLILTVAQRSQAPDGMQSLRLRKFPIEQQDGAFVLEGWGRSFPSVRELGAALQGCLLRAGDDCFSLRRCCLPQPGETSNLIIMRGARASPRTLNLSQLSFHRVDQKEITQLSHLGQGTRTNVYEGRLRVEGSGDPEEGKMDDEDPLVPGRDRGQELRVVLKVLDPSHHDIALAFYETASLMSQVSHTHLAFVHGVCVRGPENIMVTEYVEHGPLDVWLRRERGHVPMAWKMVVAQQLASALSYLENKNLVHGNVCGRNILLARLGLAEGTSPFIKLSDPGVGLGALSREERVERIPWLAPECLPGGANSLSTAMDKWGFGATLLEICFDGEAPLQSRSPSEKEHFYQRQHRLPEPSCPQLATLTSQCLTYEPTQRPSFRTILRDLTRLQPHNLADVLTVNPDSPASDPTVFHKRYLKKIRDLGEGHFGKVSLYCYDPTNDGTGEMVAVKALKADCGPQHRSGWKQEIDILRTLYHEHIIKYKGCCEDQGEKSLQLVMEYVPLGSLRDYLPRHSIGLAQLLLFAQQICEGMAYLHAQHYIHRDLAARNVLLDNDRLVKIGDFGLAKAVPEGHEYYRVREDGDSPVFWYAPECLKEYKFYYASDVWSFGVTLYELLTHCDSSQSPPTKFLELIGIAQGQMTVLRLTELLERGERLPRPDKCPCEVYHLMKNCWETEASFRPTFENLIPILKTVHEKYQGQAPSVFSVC
For assay [19], the target named is T4, Dual specificity protein kinase TTK (Homo sapiens) (UniProt P33981).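 Also: reported figures are mean TTK inhibition at 1 µM.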
T4 sequence (whole entry): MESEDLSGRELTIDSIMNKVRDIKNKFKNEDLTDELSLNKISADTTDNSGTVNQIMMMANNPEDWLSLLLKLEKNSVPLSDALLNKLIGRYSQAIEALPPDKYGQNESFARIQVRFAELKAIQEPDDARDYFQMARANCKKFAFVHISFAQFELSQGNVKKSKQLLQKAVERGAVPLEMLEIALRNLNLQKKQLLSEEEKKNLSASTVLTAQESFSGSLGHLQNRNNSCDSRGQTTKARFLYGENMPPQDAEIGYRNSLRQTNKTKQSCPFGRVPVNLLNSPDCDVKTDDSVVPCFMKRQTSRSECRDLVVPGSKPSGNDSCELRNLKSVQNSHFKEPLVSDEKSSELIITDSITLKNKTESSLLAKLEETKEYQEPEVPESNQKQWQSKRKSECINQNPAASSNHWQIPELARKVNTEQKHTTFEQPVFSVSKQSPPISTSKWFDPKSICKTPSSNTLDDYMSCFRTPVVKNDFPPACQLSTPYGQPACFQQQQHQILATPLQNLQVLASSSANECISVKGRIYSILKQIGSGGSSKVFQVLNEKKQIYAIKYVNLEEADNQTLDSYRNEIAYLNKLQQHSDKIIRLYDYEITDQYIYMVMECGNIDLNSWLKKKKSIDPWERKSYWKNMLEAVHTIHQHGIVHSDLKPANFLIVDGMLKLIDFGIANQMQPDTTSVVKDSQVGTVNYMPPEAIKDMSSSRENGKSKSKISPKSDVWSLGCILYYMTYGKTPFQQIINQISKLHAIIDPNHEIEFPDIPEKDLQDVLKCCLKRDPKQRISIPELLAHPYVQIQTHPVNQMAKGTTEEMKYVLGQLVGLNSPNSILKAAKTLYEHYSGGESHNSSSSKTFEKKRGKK
To be noted: at 1 µM.

Assay [20] concerns the target T5, Aurora kinase A (Homo sapiens) (UniProt O14965).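 Also: each reported value is a mean percent inhibition of Aurora-A.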
T5 sequence (whole entry): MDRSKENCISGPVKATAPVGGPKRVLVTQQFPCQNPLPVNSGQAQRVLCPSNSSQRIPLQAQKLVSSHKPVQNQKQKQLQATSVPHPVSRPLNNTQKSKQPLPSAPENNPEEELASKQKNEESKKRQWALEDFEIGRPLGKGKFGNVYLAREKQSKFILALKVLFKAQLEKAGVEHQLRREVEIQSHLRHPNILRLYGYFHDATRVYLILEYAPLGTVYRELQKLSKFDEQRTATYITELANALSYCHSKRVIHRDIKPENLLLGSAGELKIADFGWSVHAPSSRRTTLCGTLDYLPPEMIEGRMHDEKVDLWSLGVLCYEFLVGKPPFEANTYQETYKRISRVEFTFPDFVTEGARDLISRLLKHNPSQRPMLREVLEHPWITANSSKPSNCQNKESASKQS
To be noted: at 0.1 µM.

Chain of High affinity nerve growth factor receptor (Homo sapiens) (P04629 33-796 limits assumed): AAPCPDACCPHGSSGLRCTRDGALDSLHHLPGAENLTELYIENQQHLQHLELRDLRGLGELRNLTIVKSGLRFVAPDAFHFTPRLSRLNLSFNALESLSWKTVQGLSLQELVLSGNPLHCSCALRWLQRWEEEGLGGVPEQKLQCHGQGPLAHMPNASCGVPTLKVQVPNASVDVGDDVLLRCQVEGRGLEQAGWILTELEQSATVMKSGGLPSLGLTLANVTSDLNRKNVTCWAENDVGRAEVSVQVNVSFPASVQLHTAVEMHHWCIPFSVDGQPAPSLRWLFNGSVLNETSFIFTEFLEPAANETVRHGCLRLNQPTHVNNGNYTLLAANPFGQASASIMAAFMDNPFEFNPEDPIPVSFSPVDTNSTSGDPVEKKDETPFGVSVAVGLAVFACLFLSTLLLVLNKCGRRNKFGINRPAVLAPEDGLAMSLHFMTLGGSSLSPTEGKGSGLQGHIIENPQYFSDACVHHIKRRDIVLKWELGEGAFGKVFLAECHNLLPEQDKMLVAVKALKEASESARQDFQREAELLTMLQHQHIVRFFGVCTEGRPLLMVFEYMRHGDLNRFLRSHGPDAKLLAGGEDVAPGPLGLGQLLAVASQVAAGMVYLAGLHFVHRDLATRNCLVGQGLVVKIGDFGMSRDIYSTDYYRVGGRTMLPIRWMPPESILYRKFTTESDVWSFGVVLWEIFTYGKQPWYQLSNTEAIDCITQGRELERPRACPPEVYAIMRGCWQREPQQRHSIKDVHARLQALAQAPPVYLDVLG
Chain of BDNF/NT-3 growth factors receptor (Homo sapiens) (Q16620 32-822 limits assumed): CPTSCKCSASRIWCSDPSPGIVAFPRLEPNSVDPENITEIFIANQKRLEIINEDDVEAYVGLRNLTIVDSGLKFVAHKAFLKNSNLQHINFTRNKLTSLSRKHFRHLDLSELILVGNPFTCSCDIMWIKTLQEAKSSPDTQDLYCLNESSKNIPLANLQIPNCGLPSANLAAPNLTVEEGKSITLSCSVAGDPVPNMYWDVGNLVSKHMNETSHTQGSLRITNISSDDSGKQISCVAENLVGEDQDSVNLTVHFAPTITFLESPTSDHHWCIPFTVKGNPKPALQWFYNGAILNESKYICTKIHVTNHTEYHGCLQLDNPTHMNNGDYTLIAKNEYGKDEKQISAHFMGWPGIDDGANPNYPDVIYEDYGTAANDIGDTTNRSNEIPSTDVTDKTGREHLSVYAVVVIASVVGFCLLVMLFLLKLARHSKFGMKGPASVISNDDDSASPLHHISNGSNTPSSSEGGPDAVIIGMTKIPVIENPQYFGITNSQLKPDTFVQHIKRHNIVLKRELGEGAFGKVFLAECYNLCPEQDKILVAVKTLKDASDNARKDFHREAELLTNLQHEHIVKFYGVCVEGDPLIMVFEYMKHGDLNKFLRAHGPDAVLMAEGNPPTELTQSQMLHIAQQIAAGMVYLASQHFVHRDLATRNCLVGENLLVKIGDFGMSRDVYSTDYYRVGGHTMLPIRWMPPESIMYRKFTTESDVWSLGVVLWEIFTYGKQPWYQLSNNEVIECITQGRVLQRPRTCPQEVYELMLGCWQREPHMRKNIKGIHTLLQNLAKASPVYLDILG

As to `COc1ccc2cc(-c3c(-c4ccncc4)nc(-c4ccc([S+](C)[O-])cc4)n3C)ccc2c1` (stereo not given), the inhibition (commonly the drop in the measured response relative to a control, in per cent) was -1.16% in assay [1]; 4.18% in [2]; 5.59% in [3]; 53.3% in assay [4]; 83.2% in assay [5]; 4.52% in [6]. Besides, the inhibition in [7] was 8.26%; in [8], 0.59%; in assay [9], 0.47%; in [10], 2.78%; in assay [11], 1.74%; in assay [12] it was 0.67%. For the same molecule, the inhibition is 1.15% in assay [13]; 0.11% in assay [14]; 1.86% in assay [15]; 1.4% in assay [16]; 4.06% in assay [17]; -2.53% in [18]. Besides, the inhibition was 7.86% in assay [19] and 3.45% in [20].

For the molecule `Cn1cc(C=C2C(=O)Nc3cccnc32)c2ccccc21`, the inhibition in assay [1] was -2.64%; in [2] it was 2.46%; in assay [3] it was 8.75%; in assay [4], 2.82%; in [5], 5.24%; in [6], 4.27%. Further, the inhibition in assay [7] was found to be 9.9%; in [8] it was 0.71%; in assay [9], 1.72%; in [10], 13.9%; in [11], 66%; in [12], 25.3%. The inhibition in assay [13] was 75.5%; in assay [14] it was 20.5%; in assay [15], 71.6%; in assay [16], 2.53%; in assay [17], 6.47%; in assay [18], -0.05%. Also, the inhibition in assay [19] was determined as 22.8%; in assay [20] it was 5.95%.

As to `CCn1c(-c2nonc2N)nc2c(C#CC(C)(C)O)nc(CN3CCCC3)cc21`, the inhibition was -0.03% in assay [1]; -0.24% in assay [2]; 1.81% in [3]; 2.79% in assay [4]; 3.96% in assay [5]; -0.12% in assay [6]. Besides, the inhibition was -4.05% in assay [7]; -0.98% in assay [8]; -1.32% in assay [9]; -2.07% in assay [10]; -1.66% in assay [11]; -0.98% in [12]. In addition, the inhibition is -0.47% in [13]; -1.68% in assay [14]; -2.34% in [15]; 1.55% in assay [16]; 2.08% in assay [17]; 3.47% in [18]. In addition, the inhibition turned out to be 5.1% in [19] and 0.54% in assay [20].
